ADAM17 inh: ADAM17 inhibition, QFRET primary screen; P78536; recombinant ADAM17, EDANS/DABCYL FRET peptide cleavage; inhibition, % at 6.95 µM; 0.83% of 370,000 active; AID 720648;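 active means inhibition above the mean of compounds lying between control limits plus 3 SD, set per campaign, cut at about 8.5% in these data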;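 further: 0% = DMSO-only wells as the low control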
ADAM10 inh: inhibits human ADAM10. O14672. recombinant ADAM10, EDANS/DABCYL FRET peptide cleavage, 3 h. inhibition, % at 7 µM. 0.62% of 370,000 active. AID 720582;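 active means inhibition above a per-campaign cutoff equal to the mean of compounds falling between control-based bounds plus 3 SD, cut at about 20% in these data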;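 further: 0% = DMSO wells while the 100% control is not disclosed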
Rce1 inhib: yeast Ras-converting enzyme inhibition. yeast membranes, quenched prenylated peptide cleavage fluorescence. Q03530. calls only. 0.27% of 290,000 active;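 active means fall in fluorescence gain of 50% or more versus controls, with final raw signal at or below 3038400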;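 further: plate controls were neutral control wells for no effect and wells lacking membranes for full effect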
PLCg1 inh: inhibitors of human phospholipase C gamma1. inhibition, % at 12.2 µM. 0.84% of 370,000 active. P19174. purified PLC-gamma1, fluorogenic substrate, fluorescence; in the data active means inhibition above about 9.5%
PLC-beta3 inh: inhibitors of human phospholipase C beta3; Purified PLC-beta3, fluorogenic substrate, fluorescence; 0.18% of 370,000 active; Q01970; inhibition, % at 12.2 µM;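 further: 0% = median of compound wells on plate and 100% = full blocker control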
PLCgamma1 ctr: PLC-gamma1 inhibition, counter-screen for PLC-beta3 hits; shares compounds with PLCg1 inh; purified PLC-gamma1, fluorogenic substrate, fluorescence; inhibition, % at 12.3 µM; 3.1% of 3,300 active; AID 743258; in the data active means inhibition above about 9.5%
PLCb3 confirm: confirmation of human PLC-beta3 inhibitors | 1% of 3,300 active | shares compounds with PLCg1 inh | inhibition, % at 12.3 µM | purified PLC-beta3, fluorogenic substrate fluorescence | AID 743261
An asterisk follows results filed as active. The list is not random: actives were taken first. Their share in the collection is about 2.1%. Unless noted, no stated cut-off is given here; in the data, active means inhibition above about 11%; inactive means the rest.

For O=[N+]([O-])c1ccc(N2CCCC2)cc1N1CCCC1 the results were ADAM17 inh 4.7, ADAM10 inh 6.0, Rce1 inhib inactive, PLCg1 inh 9.6*, PLC-beta3 inh 3.6, PLCgamma1 ctr -4.5 and PLCb3 confirm -2.7.
For C=CC[C@H](CC(=O)OC(C)(C)C)C(=O)OC[C@@H]1CCCN1C(=O)[C@@H](CC=C)CC(=O)NCCO the results were ADAM17 inh -2.4, ADAM10 inh -0.9, PLCg1 inh 9.8*, PLC-beta3 inh 2.7, PLCgamma1 ctr -8.6 and PLCb3 confirm -1.2.
Screening O=C(NCCc1ccccc1)C1CCN(S(=O)(=O)c2cccc3nonc23)CC1 returned ADAM17 inh 0.8, ADAM10 inh 4.0, Rce1 inhib inactive, PLCg1 inh 10.8*, PLC-beta3 inh -39.2, PLCgamma1 ctr -6.4 and PLCb3 confirm -3.1.
Screening CC(=O)Nc1ccc(S(=O)(=O)NC2CC(=O)N(c3ccc(C)c(C)c3)C2)cc1 (stereo unspecified) returned ADAM17 inh 1.9, ADAM10 inh 7.8, Rce1 inhib inactive, PLCg1 inh 12.4*, PLC-beta3 inh -2.9, PLCgamma1 ctr -1.9 and PLCb3 confirm -0.2.
`Cc1cccc(NC(=O)N2CCCC2C(=O)NCc2cccs2)c1` (stereo unspecified) gave ADAM17 inh 6.4, ADAM10 inh 10.6, Rce1 inhib inactive, PLCg1 inh 11.6*, PLC-beta3 inh 5.4, PLCgamma1 ctr -3.8 and PLCb3 confirm 1.1.
`O=C(NCc1ccco1)c1ccc(CNc2c(N3CCCCC3)c(=O)c2=O)cc1` gave ADAM17 inh 0.0, ADAM10 inh -1.9, Rce1 inhib inactive, PLCg1 inh 5.2, PLC-beta3 inh 11.1*, PLCgamma1 ctr 0.6 and PLCb3 confirm 1.9.
Screening COc1ccc(CC(=O)NNC(=O)CSc2nnc(Cc3ccc(OC)cc3)n2-c2ccccc2)cc1 returned ADAM17 inh 0.4, ADAM10 inh 1.1, Rce1 inhib inactive, PLCg1 inh -2.6 and PLC-beta3 inh -0.1.
`O=C(O)CSc1nnc(COc2ccc([N+](=O)[O-])cc2)n1-c1ccccc1` gave ADAM17 inh -4.0, ADAM10 inh -1.2, Rce1 inhib inactive, PLCg1 inh -2.3 and PLC-beta3 inh -2.7.
For O=C(CN1C(=O)c2ccccc2S1(=O)=O)N1CCN(Cc2ccc3c(c2)OCO3)CC1 the results were ADAM17 inh 0.4, ADAM10 inh 1.9, Rce1 inhib inactive, PLCg1 inh 9.7*, PLC-beta3 inh 1.0, PLCgamma1 ctr 4.1 and PLCb3 confirm 4.1.
Nc1cc(Cl)ccc1C(=O)OCC(=O)NCC1CCCO1 (stereo unspecified) was read as ADAM17 inh -308.4, ADAM10 inh inactive, PLCg1 inh -129.2 and PLC-beta3 inh -152.1.
For CCCCN1C[C@H](c2ccc(OC)cc2)[C@@H](CC(=O)Nc2ccc(OC)cc2)C1=O the results were ADAM17 inh -5.0, ADAM10 inh -17.9, PLCg1 inh 0.1 and PLC-beta3 inh -4.7.
O=C(O)c1cccc(-n2cccc2/C=C2/NC(=O)N(c3ccc(Cl)cc3)C2=O)c1 was read as ADAM17 inh 0.3, ADAM10 inh 6.8, PLCg1 inh 22.5*, PLC-beta3 inh -10.0, PLCgamma1 ctr -7.5 and PLCb3 confirm -22.7.
`O=C(NCc1ccccc1F)c1cccc(S(=O)(=O)NCc2ccccc2)c1` gave ADAM17 inh -3.7, ADAM10 inh -2.9, Rce1 inhib inactive, PLCg1 inh 2.4 and PLC-beta3 inh -9.4.
Screening NC(=O)C1(N2CCCCC2)CCN(Cc2ccccc2Cl)CC1 returned ADAM17 inh 3.2, ADAM10 inh -0.9, Rce1 inhib inactive, PLCg1 inh 8.4, PLC-beta3 inh 10.6*, PLCgamma1 ctr -5.2 and PLCb3 confirm -2.8.
For C/C(=N\NC(=O)c1nnn(-c2nonc2N)c1CSc1ccc(C)cc1)c1cccs1 the results were ADAM17 inh 1.8, ADAM10 inh -17.8, PLCg1 inh 10.1*, PLC-beta3 inh 0.5, PLCgamma1 ctr -10.8 and PLCb3 confirm -6.3.
Screening COc1ccc(-c2csc(NC(=O)C3CC(=O)N(Cc4ccco4)C3)n2)cc1 (stereo unspecified) returned ADAM17 inh 1.9, ADAM10 inh 10.4, Rce1 inhib inactive, PLCg1 inh 0.9 and PLC-beta3 inh -4.1.
`CC(NCc1cc(Br)ccc1OCC(N)=O)C12CC3CC(CC(C3)C1)C2` (stereo unspecified) gave ADAM17 inh -3.8, ADAM10 inh 0.2, Rce1 inhib inactive, PLCg1 inh 2.3 and PLC-beta3 inh 0.5.
`CC(O)CN(CCC(N)=O)CCC(N)=O` (stereo unspecified) gave ADAM17 inh 4.3, ADAM10 inh 6.2, Rce1 inhib inactive, PLCg1 inh 10.1*, PLC-beta3 inh -0.1, PLCgamma1 ctr -0.8 and PLCb3 confirm -1.1.
For Cc1cc(F)ccc1C(O)c1ncc(-c2ccc3ccccc3c2)[nH]1 (stereo unspecified) the results were ADAM17 inh -6.2, ADAM10 inh -30.0, PLCg1 inh -12.2 and PLC-beta3 inh -16.9.
Screening COc1ccccc1N1CCN(C(=O)c2cccc(C(=O)N3CCN(c4ccccc4OC)CC3)c2)CC1 returned ADAM17 inh -1.4, ADAM10 inh 1.0, PLCg1 inh 0.0 and PLC-beta3 inh -3.9.
Screening COc1ccc(OC)c(C(=O)N2CCC(n3nccc3NC(=O)CC(C)C)CC2)c1 returned ADAM17 inh -2.5, ADAM10 inh -4.3, Rce1 inhib inactive, PLCg1 inh -1.5 and PLC-beta3 inh -6.8.
CN(CC(=O)N1CCN(Cc2ccccc2)CC1)S(=O)(=O)c1cccc2nsnc12 was read as ADAM17 inh 3.2, ADAM10 inh 4.6, Rce1 inhib inactive, PLCg1 inh 11.5*, PLC-beta3 inh 9.6, PLCgamma1 ctr -5.7 and PLCb3 confirm -2.7.
Screening COC(=O)C1=C(C)N(Cc2cccc(C(F)(F)F)c2)C(=NCc2ccccc2C(F)(F)F)NC1c1ccc(Cl)cc1 (stereo unspecified) returned ADAM17 inh 7.5, ADAM10 inh 1.9, PLCg1 inh 1.3, PLC-beta3 inh 13.7*, PLCgamma1 ctr -3.0 and PLCb3 confirm -4.1.
Screening COCC1CCCCC1OS(N)(=O)=O (stereo unspecified) returned ADAM17 inh -2.8, ADAM10 inh 0.6, Rce1 inhib inactive, PLCg1 inh 1.4 and PLC-beta3 inh -0.4.
Cc1ccc(C2OC(=O)c3ccccc32)cc1 (stereo unspecified) was read as ADAM17 inh 5.8, ADAM10 inh 9.8, Rce1 inhib inactive, PLCg1 inh 9.6*, PLC-beta3 inh 3.1, PLCgamma1 ctr -1.9 and PLCb3 confirm -0.4.
